According to PubChem BioAssay (NCATS):
Results filed as inconclusive are left out. Calls follow the shape of the dose curve; as a rule, active = well fitted curve in either direction with a large enough effect (not every such curve was filed as active); inconclusive = small, poorly fitted or top-dose-only effect, or another doubt; inactive = flat fitted curve, though single readings scatter.

Test: NFAT Signaling Pathway (AID 444);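 also: carbachol stimulus at about its EC50 of 1 µM final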
Conditions: Jurkat NFAT-bla M1, carbachol, beta-lactamase ratio, 5 h; at 17.2 µM (top of the series) unless noted
In short: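 Jurkat cells with NFAT-driven β-lactamase reporter and co-expressed M1 receptor, stimulated with carbachol (final 1 uM, ~EC50), compound titration, 5 h at 37 °C. CCF4 loaded 1 h at RT; 460/530 nm ratio gave %activity and AC50.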
% is scaled to controls: 0 for no effect and ±100 for the full control effect.

Activity change, negative = inhibition, inactive:
COCCNc1cc(C)c(C#N)c2nc3ccccc3n12 12.9%, C=CCc1cccc(/C=N/n2cnnc2)c1O -2.18%, N#Cc1nc(-c2cccs2)oc1NCc1ccccc1Cl -29.4%, Cc1cccc(N2CN=c3s/c(=C\c4ccncc4)c(=O)n3C2)c1 -17.2%, Cc1ccc(OCC(O)CNS(=O)(=O)c2ccccc2C(=O)O)cc1 (stereo not given) 6.08%, CCOc1ccc(C2C(C#N)=C(N)Oc3cc(C)n(CCN4CCOCC4)c(=O)c32)cc1OCC (stereo not given) 7.01%, CCC[C@@H]1C[C@@H](C(=O)N[C@H]([C@@H](C)O)[C@H]2O[C@H](SC)[C@H](O)[C@@H](O)C2O)N(C)C1 (stereo not given in full) 8.75%, Cc1nc2sc3c(c2c(=O)o1)CC(C)(C)OC3 -10.1%, Cc1nc2oc(C(=O)c3ccc(Br)cc3)c(N)c2c2c1COC(C)(C)C2 27.3%, Cn1c(=O)c2c(nc(Oc3ccc4c(c3)OCO4)n2Cc2ccc(Br)cc2)n(C)c1=O -5.35%, COc1ccc(C2NC3=C(CCC3)C3(C#N)C(OC)(OC)N=C(N)C23C#N)cc1 (stereo not given) 6.55%, CCn1cc(C(=O)NCc2ccco2)c(=O)c2cc(F)c(N3CCN(C(=O)c4ccco4)CC3)cc21 -28.1%, COc1ccccc1Nc1ncc(-c2cccs2)s1 11.7%, c1ccc(OCc2nn3c(-c4ccccn4)nnc3s2)cc1 -2.83%, COc1ccccc1-c1nnc2sc(C3CCCCC3)nn12 -6.47%, Cc1csc2nc(CSc3nc4ccccc4o3)cn12 -1.77%, CCCSC1=C(C#N)C(c2ccc(OC)cc2)C2=C(CC(C)(C)CC2=O)N1 (stereo not given) -24.7%, COc1ccc(OC)c(C2C(C(=O)c3ccco3)=C(O)C(=O)N2CCCN2CCOCC2)c1 (stereo not given) 0.311%, CC(O)(C#CCN1CCOCC1)c1ccccc1 (stereo not given) 8.45%, Clc1ccc(-n2ncc3c(NCCCn4ccnc4)ncnc32)cc1 -6.43%, CCOc1ccc(-c2nnc3sc(COc4ccccc4)nn23)cc1 4.76%, CCSC1=C(C#N)C(c2cccs2)C(C(=O)OC)=C(C)N1 (stereo not given) 2.23%, Clc1ccc(-n2ncc3c(NCc4ccccn4)ncnc32)cc1 -18.5%, CC(C)(C)n1cnc2cc(NS(=O)(=O)c3ccc(Br)cc3)ccc21 -27.1%, c1ccc(N2CCN(c3nc(-c4ccccn4)nc4ccccc34)CC2)cc1 0.815%, Cn1c(=O)c2c(nc(NCc3ccco3)n2Cc2ccccc2Cl)n(C)c1=O 2.77%, COc1ccc(CC(=O)Nc2cccc(-c3nnc(-c4ccco4)o3)c2)cc1 29.9%, Cc1cc(C)n(S(=O)(=O)Cc2ccccc2)n1 -1.74%, Cc1cc(OCCN2CCCCC2)nc2ccccc12 -29.3%, C=CCOC(=O)C1=C(C)NC(SCC(=O)N(CC)CC)=C(C#N)C1c1ccco1 (stereo not given) 6.04%, Cc1cc(N/C=C/C(=O)c2cccc3ccccc23)no1 -3.82%, N#Cc1c(NCCN)nc(NCc2ccccc2)c2c1CCN(Cc1ccccc1)C2 21.6%, Cc1ccc(C(=O)CSC2=C(C#N)C(c3ccco3)C3=C(CCCC3=O)N2)cc1 (stereo not given) -8.28%, CCNCc1cc2cc(C)ccc2[nH]c1=O -15.2%, CCCc1[nH]nc2c1C(c1c(C)nn(-c3ccccc3)c1Cl)C(C#N)=C(N)O2 (stereo not given) 14.9%, Clc1ccc(-c2nn3c(-c4cccc(Cl)c4)nnc3s2)cc1 -4.86%, COc1cccc(-c2nc(NCc3ccco3)c3ccccc3n2)c1O 7.35%, O=C(NCCCN1CCOCC1)C1(c2ccccc2)CCOCC1 -0.629%, CCN1CCc2c(C#N)c(N3CCOCC3)nc(NCCO)c2C1 3.49%, CC(C)Oc1ccc(/C(O)=C2/C(=O)C(=O)N(CCN3CCOCC3)C2c2ccccc2)cc1 (stereo not given) 19.7%

Test: Stat Signaling Pathway (AID 446);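 also: ME-180 cervical cancer cells given 40 pM IL-6 alongside compound; SIE-controlled beta-lactamase reporter measured as 460/530 nm FRET emission ratio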
Conditions: ME-180 (cervical carcinoma) SIE beta-lactamase reporter, IL-6 stimulated, 5 h; at 17.2 µM (top of the series) unless noted
In short: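 Compound effects on IL-6-induced STAT reporter activity were measured in ME-180 cells. After overnight culture, cells were co-treated with 40 pM IL-6 for 5 hrs before beta-lactamase substrate loading at room temperature.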

activity, negative = inhibition, inactive:
COCCNc1cc(C)c(C#N)c2nc3ccccc3n12 4.06%, C=CCc1cccc(/C=N/n2cnnc2)c1O 7.8%, N#Cc1nc(-c2cccs2)oc1NCc1ccccc1Cl -12.6%, Cc1cccc(N2CN=c3s/c(=C\c4ccncc4)c(=O)n3C2)c1 -0.937%, Cc1ccc(OCC(O)CNS(=O)(=O)c2ccccc2C(=O)O)cc1 (stereo not given) 4%, CCOc1ccc(C2C(C#N)=C(N)Oc3cc(C)n(CCN4CCOCC4)c(=O)c32)cc1OCC (stereo not given) 0.201%, CCC[C@@H]1C[C@@H](C(=O)N[C@H]([C@@H](C)O)[C@H]2O[C@H](SC)[C@H](O)[C@@H](O)C2O)N(C)C1 (stereo not given in full) -0.0835%, Cc1nc2sc3c(c2c(=O)o1)CC(C)(C)OC3 -8.31%, Cc1nc2oc(C(=O)c3ccc(Br)cc3)c(N)c2c2c1COC(C)(C)C2 0.926%, Cn1c(=O)c2c(nc(Oc3ccc4c(c3)OCO4)n2Cc2ccc(Br)cc2)n(C)c1=O -4.55%, COc1ccc(C2NC3=C(CCC3)C3(C#N)C(OC)(OC)N=C(N)C23C#N)cc1 (stereo not given) -5.86%, CCn1cc(C(=O)NCc2ccco2)c(=O)c2cc(F)c(N3CCN(C(=O)c4ccco4)CC3)cc21 -28.5%, COc1ccccc1Nc1ncc(-c2cccs2)s1 -4.45%, c1ccc(OCc2nn3c(-c4ccccn4)nnc3s2)cc1 0.158%, COc1ccccc1-c1nnc2sc(C3CCCCC3)nn12 8.63%, Cc1csc2nc(CSc3nc4ccccc4o3)cn12 4.59%, CCCSC1=C(C#N)C(c2ccc(OC)cc2)C2=C(CC(C)(C)CC2=O)N1 (stereo not given) -13%, COc1ccc(OC)c(C2C(C(=O)c3ccco3)=C(O)C(=O)N2CCCN2CCOCC2)c1 (stereo not given) -6.98%, CC(O)(C#CCN1CCOCC1)c1ccccc1 (stereo not given) 7.2%, Clc1ccc(-n2ncc3c(NCCCn4ccnc4)ncnc32)cc1 -0.823%, CCOc1ccc(-c2nnc3sc(COc4ccccc4)nn23)cc1 4.42%, CCSC1=C(C#N)C(c2cccs2)C(C(=O)OC)=C(C)N1 (stereo not given) -15.6%, Clc1ccc(-n2ncc3c(NCc4ccccn4)ncnc32)cc1 -20.2%, CC(C)(C)n1cnc2cc(NS(=O)(=O)c3ccc(Br)cc3)ccc21 -28%, c1ccc(N2CCN(c3nc(-c4ccccn4)nc4ccccc34)CC2)cc1 -14.9%, Cn1c(=O)c2c(nc(NCc3ccco3)n2Cc2ccccc2Cl)n(C)c1=O -14.8%, COc1ccc(CC(=O)Nc2cccc(-c3nnc(-c4ccco4)o3)c2)cc1 -27.7%, Cc1cc(C)n(S(=O)(=O)Cc2ccccc2)n1 14.5%, Cc1cc(OCCN2CCCCC2)nc2ccccc12 9.41%, C=CCOC(=O)C1=C(C)NC(SCC(=O)N(CC)CC)=C(C#N)C1c1ccco1 (stereo not given) -6.01%, Cc1cc(N/C=C/C(=O)c2cccc3ccccc23)no1 -10.2%, N#Cc1c(NCCN)nc(NCc2ccccc2)c2c1CCN(Cc1ccccc1)C2 -5.14%, Cc1ccc(C(=O)CSC2=C(C#N)C(c3ccco3)C3=C(CCCC3=O)N2)cc1 (stereo not given) -22.5%, CCNCc1cc2cc(C)ccc2[nH]c1=O 2.05%, CCCc1[nH]nc2c1C(c1c(C)nn(-c3ccccc3)c1Cl)C(C#N)=C(N)O2 (stereo not given) -29.6%, Clc1ccc(-c2nn3c(-c4cccc(Cl)c4)nnc3s2)cc1 3.59%, COc1cccc(-c2nc(NCc3ccco3)c3ccccc3n2)c1O -8.59%, O=C(NCCCN1CCOCC1)C1(c2ccccc2)CCOCC1 5.62%, CCN1CCc2c(C#N)c(N3CCOCC3)nc(NCCO)c2C1 11.3%, CC(C)Oc1ccc(/C(O)=C2/C(=O)C(=O)N(CCN3CCOCC3)C2c2ccccc2)cc1 (stereo not given) -0.677%
